Assay results taken from PubChem BioAssay (NCI).
This is part of a sample that, as a whole, favours compounds with a hit. Of some 83,000 tested, about 20% had one in any assay.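 48-hour exposure, single concentration, 96-well plates; percent growth endpoint where 0 means no net growth. Active: below 10.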 A number with no mark means an inactive call. Active and inactive are the calls of the source.

Columns and labels:
Assay in all cases: NCI-60 one-dose screen, 48 h (100 = growth as untreated, 0 = no growth, -100 = all killed)
Details in all cases: 10 µM
[1] = test system: DU-145 prostate
[2] = test system: K-562 leukemia
[3] = test system: MDA-MB-231 breast
[4] = test system: RXF 393 renal
[5] = test system: SF-268 CNS
[6] = test system: SF-295 CNS
[7] = test system: SF-539 CNS
[8] = test system: UACC-257 melanoma
[9] = test system: M14 melanoma
[10] = test system: HCT-15 colon
[11] = test system: HT29 colon
[12] = test system: SNB-75 CNS
[13] = test system: SNB-19 CNS
[14] = test system: U251 CNS
[15] = test system: PC-3 prostate
[16] = test system: SK-MEL-5 melanoma
[17] = test system: UACC-62 melanoma
[18] = test system: LOX IMVI melanoma
[19] = test system: SK-MEL-28 melanoma
[20] = test system: MALME-3M melanoma

Cc1cc(Br)nnc1Br
growth [1]: 121%
growth [2]: 99.5%
growth [3]: 92.7%
growth [4]: 120%
growth [5]: 107%
growth [6]: 111%
growth [7]: 87.9%
growth [8]: 133%
growth [9]: 96.8%
growth [10]: 102%
growth [11]: 113%
growth [12]: 75.4%
growth [13]: 110%
growth [14]: 112%
growth [15]: 110%
growth [16]: 94.7%
growth [17]: 111%
growth [18]: 108%
growth [19]: 114%

COc1ccc(-c2nn(-c3cccc(Cl)c3)cc2/C=C2\NC(=S)N(c3ccc(Cl)cc3)C2=O)cc1
growth [1]: 21.4%
growth [2]: -12.2% (active)
growth [20]: 19.1%
growth [3]: 11.8%
growth [4]: -7.45% (active)
growth [5]: 38%
growth [7]: 75.3%
growth [8]: 1.55% (active)
growth [9]: 4.39% (active)
growth [11]: 9.73% (active)
growth [12]: 0.109% (active)
growth [13]: 63.2%
growth [15]: 42.5%
growth [17]: 3.65% (active)
growth [18]: 1.65% (active)
growth [19]: -33.5% (active)

C#CC(C)(O)[C@@H]1C[C@H](CC(=O)O)C1(C)C (stereo not given in full)
growth [1]: 112%
growth [2]: 118%
growth [3]: 113%
growth [4]: 134%
growth [5]: 105%
growth [6]: 103%
growth [7]: 99.7%
growth [8]: 105%
growth [9]: 105%
growth [10]: 104%
growth [11]: 109%
growth [12]: 96%
growth [13]: 98.6%
growth [14]: 109%
growth [15]: 105%
growth [16]: 115%
growth [17]: 100%
growth [18]: 98.1%
growth [19]: 113%

CCOc1ccccc1/C=N\N=C(\N)N/N=C/c1ccccc1OCC
growth [1]: 46.1%
growth [2]: 16.3%
growth [3]: 52.5%
growth [4]: -1.54% (active)
growth [5]: 47.2%
growth [6]: 23.4%
growth [7]: 17.3%
growth [8]: 39.1%
growth [9]: 12.7%
growth [10]: 24.7%
growth [11]: 10.7%
growth [12]: -3.85% (active)
growth [13]: 43%
growth [14]: 38.3%
growth [15]: 31.9%
growth [16]: 17.8%
growth [17]: 30.9%
growth [18]: 30.9%
growth [19]: 42.9%

Cc1ccc(NC(=S)NNC(=S)Nc2ccc(C)cc2)cc1
growth [1]: 102%
growth [2]: 19.4%
growth [3]: 72.5%
growth [4]: 91.5%
growth [5]: 85%
growth [6]: 30%
growth [7]: 62.5%
growth [8]: 75.8%
growth [9]: 44.2%
growth [10]: 44.1%
growth [11]: 82.6%
growth [12]: 40.2%
growth [13]: 65.4%
growth [14]: 56.8%
growth [15]: 77.2%
growth [16]: 55.6%
growth [17]: 48.2%
growth [18]: 75.3%
growth [19]: 70.8%

COc1ccc(C2CC(c3cccs3)=NN2c2ccc(S(N)(=O)=O)cc2)cc1 (stereo not given)
growth [1]: 102%
growth [2]: 67.6%
growth [3]: 91.9%
growth [4]: 93.6%
growth [5]: 97.6%
growth [6]: 95.8%
growth [7]: 104%
growth [8]: 30.5%
growth [9]: 78.4%
growth [10]: 84.3%
growth [11]: 86.8%
growth [12]: 70.7%
growth [13]: 77.4%
growth [14]: 78%
growth [15]: 49.9%
growth [16]: 60.8%
growth [17]: 42.8%
growth [18]: 102%
growth [19]: 63.2%

COc1ccc2nc3cc(Cl)ccc3c(NCCCNCCO)c2c1
growth [1]: 5.64% (active)
growth [2]: -4.13% (active)
growth [20]: 17.8%
growth [3]: -53.8% (active)
growth [5]: -13.2% (active)
growth [6]: 3.49% (active)
growth [7]: -10.2% (active)
growth [8]: -75.4% (active)
growth [9]: -62.8% (active)
growth [10]: 13.6%
growth [11]: -66.3% (active)
growth [12]: -36.4% (active)
growth [13]: 4.9% (active)
growth [14]: -45.2% (active)
growth [15]: -30.6% (active)
growth [16]: 14.3%
growth [17]: -64.2% (active)
growth [18]: -59.7% (active)
growth [19]: -49% (active)

COc1ccccc1-n1c(-c2csc(NC(C)=O)n2)n[nH]c1=S
growth [1]: 119%
growth [2]: 87.5%
growth [20]: 109%
growth [3]: 121%
growth [4]: 102%
growth [5]: 111%
growth [7]: 112%
growth [8]: 98.1%
growth [9]: 98%
growth [11]: 95.1%
growth [12]: 86.5%
growth [13]: 114%
growth [15]: 95.4%
growth [17]: 110%
growth [18]: 93.1%
growth [19]: 109%

C=CCNCCN1C(=O)c2ccc3c4c(ccc(c24)C1=O)C(=O)N(CCNCC=C)C3=O
growth [1]: -87.7% (active)
growth [2]: 1.43% (active)
growth [3]: 5.12% (active)
growth [4]: -74.3% (active)
growth [5]: -17.5% (active)
growth [6]: -73.1% (active)
growth [7]: -90.6% (active)
growth [8]: -90.3% (active)
growth [9]: -84.3% (active)
growth [10]: -67.4% (active)
growth [11]: -44.9% (active)
growth [12]: -37.9% (active)
growth [13]: -88.1% (active)
growth [14]: -89.4% (active)
growth [15]: -7.8% (active)
growth [16]: -95.4% (active)
growth [17]: -74.9% (active)
growth [18]: -78.8% (active)
growth [19]: -57% (active)

O=[N+]([O-])c1ccc(NCSc2ccc(Cl)cc2)cc1
growth [1]: 98.3%
growth [2]: 86.9%
growth [3]: 94.3%
growth [4]: 103%
growth [5]: 94.1%
growth [6]: 105%
growth [7]: 99.7%
growth [8]: 101%
growth [9]: 109%
growth [10]: 96.9%
growth [11]: 107%
growth [12]: 98.6%
growth [13]: 103%
growth [14]: 82%
growth [15]: 80.9%
growth [16]: 100%
growth [17]: 77.8%
growth [18]: 81.9%
growth [19]: 104%

COc1ccc2c(c1)C(CC(=O)NN)CCC2 (stereo not given)
growth [1]: 114%
growth [2]: 94.3%
growth [3]: 101%
growth [4]: 115%
growth [5]: 96.3%
growth [6]: 109%
growth [7]: 100%
growth [8]: 90.5%
growth [9]: 104%
growth [10]: 104%
growth [11]: 112%
growth [12]: 89.9%
growth [13]: 109%
growth [14]: 102%
growth [15]: 100%
growth [16]: 104%
growth [17]: 104%
growth [18]: 93.7%
growth [19]: 113%

NC(N)=N/N=C(\c1ccccc1)C(O)c1ccccc1 (stereo not given)
growth [1]: 112%
growth [2]: 90.7%
growth [20]: 96.2%
growth [3]: 100%
growth [4]: 98.8%
growth [6]: 102%
growth [7]: 111%
growth [8]: 101%
growth [9]: 97.3%
growth [10]: 111%
growth [11]: 92.3%
growth [12]: 93.7%
growth [13]: 95.3%
growth [14]: 106%
growth [15]: 94.6%
growth [16]: 103%
growth [17]: 94.6%
growth [18]: 94.2%
growth [19]: 107%

CN(C)c1nc(N)c2nccnc2n1
growth [1]: 108%
growth [2]: 128%
growth [3]: 108%
growth [4]: 115%
growth [5]: 101%
growth [6]: 84.4%
growth [7]: 105%
growth [8]: 111%
growth [9]: 117%
growth [10]: 120%
growth [11]: 110%
growth [12]: 84.8%
growth [13]: 104%
growth [14]: 112%
growth [15]: 104%
growth [16]: 107%
growth [17]: 98%
growth [18]: 95.1%
growth [19]: 118%

Cc1cc(=O)n2nnc3cc(C(F)(F)F)ccc3n12
growth [1]: 105%
growth [2]: 99.1%
growth [3]: 108%
growth [4]: 123%
growth [5]: 107%
growth [6]: 92.7%
growth [7]: 106%
growth [8]: 106%
growth [9]: 113%
growth [10]: 101%
growth [11]: 104%
growth [12]: 116%
growth [13]: 109%
growth [14]: 107%
growth [15]: 101%
growth [16]: 109%
growth [17]: 102%
growth [18]: 106%
growth [19]: 118%

COC(=O)CC[C@@H](C)[C@H]1CC[C@H]2[C@@H]3CC[C@@H]4C[C@H](O)CC[C@]4(C)[C@H]3C[C@H](O)[C@]12C
growth [1]: 118%
growth [2]: 76.4%
growth [3]: 120%
growth [4]: 110%
growth [5]: 95.6%
growth [6]: 100%
growth [7]: 111%
growth [8]: 110%
growth [9]: 102%
growth [10]: 92.4%
growth [11]: 89%
growth [12]: 91.4%
growth [13]: 105%
growth [14]: 98.6%
growth [15]: 67.7%
growth [16]: 88.5%
growth [17]: 87.2%
growth [18]: 93.6%
growth [19]: 118%

CC(=O)Nc1cc2c(cc1Cl)Cc1cc(Cl)ccc1-2
growth [1]: 106%
growth [2]: 108%
growth [20]: 113%
growth [4]: 98.7%
growth [5]: 88.4%
growth [6]: 109%
growth [7]: 88.1%
growth [8]: 88.9%
growth [9]: 106%
growth [10]: 85.9%
growth [11]: 99.4%
growth [12]: 64.1%
growth [14]: 89.1%
growth [15]: 86.1%
growth [16]: 86.6%
growth [18]: 89.7%
growth [19]: 104%

O=C1c2ccccc2C(=O)N1CCCCNc1ccccc1
growth [1]: 102%
growth [2]: 149%
growth [3]: 79.6%
growth [4]: 104%
growth [5]: 54.1%
growth [6]: 98%
growth [7]: 74.6%
growth [8]: 106%
growth [9]: 98.9%
growth [10]: 96.8%
growth [11]: 110%
growth [12]: 90.8%
growth [13]: 96.8%
growth [14]: 86.3%
growth [15]: 75.5%
growth [16]: 105%
growth [17]: 96%
growth [18]: 117%
growth [19]: 113%
